{"source": "paper PMC5540273", "about": "(PLoS ONE, 2017);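 note: KINOMEscan kinase panel screen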"}
{"tested_on": "EPHA2", "settings": "concentration: 1 μM, replicates: in singlicate; n = 1", "units": {"%Inh": "%"}}
{"compound": "Nc1ncc(-c2ccc3nccc(-c4ccncc4)c3c2)cc1S(=O)(=O)N1CCCCC1", "note": "[GSK1693850]", "%Inh": 21}
{"compound": "COc1cccc(CC(=O)N2CCc3cc(-c4cn(C)c5ncnc(N)c45)ccc32)c1", "note": "[GSK2608899]", "%Inh": 0}
{"compound": "CC(C)NCC(Cc1ccccc1)NC(=O)c1cc(Br)c(-c2ccnc3[nH]ccc23)s1.Cl.Cl", "note": "(stereo not drawn) [GSK1383281]", "%Inh": 0}
{"compound": "Nc1ncc(-c2cn[nH]c2)c2scc(-c3ccc4c(c3)CCN4C(=O)Cc3ccccc3)c12", "note": "[GSK2593067]", "%Inh": 0}
{"compound": "Cc1cccc(Nc2nc(NCCN)ncc2C(N)=O)c1", "note": "[GSK1292139]", "%Inh": 0}
{"compound": "CC(C)c1nc(-c2cccc(NS(=O)(=O)c3c(F)cccc3F)c2)c(-c2ccnc(Nc3ccc(N4CCOCC4)nc3)n2)s1.Cl", "note": "[GSK1723980]", "%Inh": 0}
{"compound": "Cc1ccc(-c2ccc3occ(-c4ccc(S(C)=O)cc4)c3c2)nn1", "note": "(stereo not drawn)", "%Inh": 4}
{"compound": "COc1ccc(C2=C(Nc3cccc(O)c3)C(=O)NC2=O)cc1", "note": "[SB-390766]", "%Inh": 0}
{"compound": "COc1ccc(NC(=O)c2ccoc2)cc1-c1ccc(C(=O)NCC2CC2)cc1", "note": "[GW810437]", "%Inh": 0}
{"compound": "Cc1nn2c(=O)cc(N3CCO[C@H](C)C3)nc2n1Cc1cccc(Cl)c1Cl", "note": "[GSK2373693]", "%Inh": 21}
{"compound": "Cl.O=C(Nc1ccc(Oc2ccc3[nH]c(NC(=O)c4ccco4)nc3c2)cc1)Nc1cc(C(F)(F)F)ccc1F", "note": "[GW683134]", "%Inh": 95.2}
{"compound": "O=C(O)C(F)(F)F.O=c1[nH]ccc2nc(N[C@@H]3CCNC3)nc(Nc3ccc4c(c3)S(=O)(=O)CC4)c12", "note": "[GSK2181306]", "%Inh": 7}
